Compounds without any hit were thinned out: in the full panel of roughly 79,000, 15% have a hit. Unmarked numbers belong to inactive results. Activity calls are given as the source filed them. No stated cut-off is given here; in the data, active means growth inhibition above about 70%; inactive means the rest.

Assay [1] is described as follows: NCI Yeast Anticancer Drug Screen. Data for the rad50 strain (AID 155).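 Further: 0% = growth of vehicle-only cultures of the same strain.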 The conditions noted are these: S. cerevisiae rad50 strain growth inhibition, hits give high values. In a few lines:
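Vehicle-treated cultures provide the reference for the growth inhibition reported for compound-exposed, repair-deficient yeast.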

A short description of assay [2]: NCI Yeast Anticancer Drug Screen. Data for the mec2-1 strain (AID 157). The note with it: S. cerevisiae mec2-1 strain, hits give high values. In a few lines:
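Each compound was tested on mec2-1 yeast, a strain altered in DNA damage repair or cell cycle control. Growth inhibition is reported relative to vehicle.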

Assay [3] can be described thus: NCI Yeast Anticancer Drug Screen. Data for the sgs1 mgt1 strain (AID 161).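 Further: 0% = growth of cultures given vehicle only.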 The note with it: S. cerevisiae sgs1 mgt1 strain, hits give high values. A digest of the protocol:
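Read-out: growth inhibition vs vehicle controls. Cells: mutant yeast strain deficient in DNA damage repair.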

The nature of assay [4]: NCI Yeast Anticancer Drug Screen. Data for the cln2 rad14 strain (AID 165).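 Further: 0% = growth equal to vehicle treated cultures.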 The note with it: S. cerevisiae cln2 rad14 strain, hits give high values. A digest of the protocol: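 Test compounds were added to cln2 rad14 yeast cultures; inhibition of growth was then determined by comparison with vehicle treatment.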
The nature of assay [5]: NCI Yeast Anticancer Drug Screen. Data for the bub3 strain (AID 167). The conditions noted are these: S. cerevisiae bub3 mutant strain, hits give high values. A digest of the protocol: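 Mutant yeast screening strain plus compound; vehicle-treated cultures serve as the 0% inhibition reference.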
A short description of assay [6]: NCI Yeast Anticancer Drug Screen. Data for the mlh1 rad18 strain (AID 175). The conditions noted are these: S. cerevisiae mlh1 rad18 strain growth inhibition, hits give high values. In a few lines:
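Inhibition values reflect reduced growth of mutant yeast versus vehicle-treated controls following compound exposure; the mutations affect DNA damage repair.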

Where [7] appears, read: at 5.0 µM (retest, dose inferred, filed as 0.5).
The mark [8] stands for this setting: at 50.0 µM (retest, dose inferred, filed as 5.0).

Consider `CC[PH+](CC)CC[S-].CC[PH+](CC)CC[S-].[Au+].[Au+]`, for which the growth inhibition was 5% in assay [1] (setting [7]); 13% in assay [1] (setting [8]); 46.4% in assay [1] (at 50.0 µM); 14% in assay [2] (setting [7]); 18% in assay [2] (setting [8]); -0.55% in assay [2] (at 50.0 µM). Besides, the growth inhibition in assay [3] (setting [7]) is 12%; in assay [3] (setting [8]), 23%; in assay [3] (at 50.0 µM) it was 11.2%; in assay [4] (setting [7]) it was 4%; in assay [4] (setting [8]), 6%; in assay [4] (at 50.0 µM), -12.4%. In addition, the growth inhibition in assay [5] (setting [7]) is 14%; in assay [5] (setting [8]) it was 7%; in assay [5] (at 50.0 µM), 8.1%; in assay [6] (setting [7]), 55%; in assay [6] (setting [8]), 15%; in assay [6] (at 50.0 µM), -35.8%.

As for `Oc1c(O)c(Br)c(Br)c(Br)c1Br`, the growth inhibition was 97% (active) in assay [1] (setting [7]); 98% (active) in assay [1] (setting [8]); 91.2% (active) in assay [1] (at 50.0 µM); 99% (active) in assay [2] (setting [7]); 99% (active) in assay [2] (setting [8]); 93.5% (active) in assay [2] (at 50.0 µM). Further, the growth inhibition in assay [3] (setting [7]) is 99% (active); in assay [3] (setting [8]), 99% (active); in assay [3] (at 50.0 µM) it was 93.5% (active); in assay [4] (setting [7]) it was 98% (active); in assay [4] (setting [8]), 99% (active); in assay [4] (at 50.0 µM), 93% (active). Also, the growth inhibition in assay [5] (setting [7]) was 98% (active); in assay [5] (setting [8]), 98% (active); in assay [5] (at 50.0 µM) it was 91.8% (active); in assay [6] (setting [7]), 98% (active); in assay [6] (setting [8]), 99% (active); in assay [6] (at 50.0 µM), 91.8% (active).

Turning to `COc1cc2c(c3c[n+](C)c4c5cc6c(cc5ccc4c13)OCO6)OCO2`, the growth inhibition in assay [1] (setting [7]) is 98% (active); in assay [1] (setting [8]) it was 98% (active); in assay [1] (at 50.0 µM), 92.2% (active); in assay [2] (setting [7]), 99% (active); in assay [2] (setting [8]), 99% (active); in assay [2] (at 50.0 µM), 94.8% (active). The growth inhibition was 99% (active) in assay [3] (setting [7]); 98% (active) in assay [3] (setting [8]); 93.7% (active) in assay [3] (at 50.0 µM); 98% (active) in assay [4] (setting [7]); 98% (active) in assay [4] (setting [8]); 92.2% (active) in assay [4] (at 50.0 µM). For the same compound, the growth inhibition in assay [5] (setting [7]) is 98% (active); in assay [5] (setting [8]), 97% (active); in assay [5] (at 50.0 µM), 93.1% (active); in assay [6] (setting [7]), 99% (active); in assay [6] (setting [8]) it was 98% (active); in assay [6] (at 50.0 µM) it was 92.8% (active).

On to `C/C(=N\Nc1ccccc1)C(CN(C)C)C(c1ccccc1)c1c(O)c2ccccc2oc1=O` (stereo not given), for which the growth inhibition was 24% in assay [1] (setting [7]); 24% in assay [1] (setting [8]); 88.2% (active) in assay [1] (at 50.0 µM); 14% in assay [2] (setting [7]); 14% in assay [2] (setting [8]); 86.2% (active) in assay [2] (at 50.0 µM). Further, the growth inhibition in assay [3] (setting [7]) was 16%; in assay [3] (setting [8]), 16%; in assay [3] (at 50.0 µM), 87.8% (active); in assay [4] (setting [7]) it was 5%; in assay [4] (setting [8]), 5%; in assay [4] (at 50.0 µM), 86% (active). The growth inhibition in assay [5] (setting [7]) was 10%; in assay [5] (setting [8]) it was 10%; in assay [5] (at 50.0 µM), 83.6% (active); in assay [6] (setting [7]) it was 12%; in assay [6] (setting [8]) it was 12%; in assay [6] (at 50.0 µM) it was 86.5% (active).

On to `O=C([O-])C(F)(F)C(F)(F)F.[C-]#[O+].[C-]#[O+].[C-]#[O+].[C-]#[O+].[C-]#[O+].[Re]`, for which the growth inhibition in assay [1] (setting [7]) is 15%; in assay [1] (setting [8]), 15%; in assay [1] (at 50.0 µM) it was 83.7% (active); in assay [2] (setting [7]), 13%; in assay [2] (setting [8]), 13%; in assay [2] (at 50.0 µM), 92% (active). The growth inhibition is 12% in assay [3] (setting [7]); 12% in assay [3] (setting [8]); 90.7% (active) in assay [3] (at 50.0 µM); 12% in assay [4] (setting [7]); 12% in assay [4] (setting [8]); 68.5% in assay [4] (at 50.0 µM). The growth inhibition in assay [5] (setting [7]) is -4%; in assay [5] (setting [8]), -4%; in assay [5] (at 50.0 µM), 91.5% (active); in assay [6] (setting [7]) it was 10%; in assay [6] (setting [8]), 10%; in assay [6] (at 50.0 µM), 44%.

Turning to `Clc1cc[c]([Tl][c]2ccc(Cl)cc2)cc1`, the growth inhibition was 94% (active) in assay [1] (setting [7]); 98% (active) in assay [1] (setting [8]); 22.9% in assay [1] (at 50.0 µM); 97% (active) in assay [2] (setting [7]); 100% (active) in assay [2] (setting [8]); 11.2% in assay [2] (at 50.0 µM). The growth inhibition in assay [3] (setting [7]) was 90% (active); in assay [3] (setting [8]), 99% (active); in assay [3] (at 50.0 µM) it was 82.8% (active); in assay [4] (setting [7]), 92% (active); in assay [4] (setting [8]) it was 97% (active); in assay [4] (at 50.0 µM), 94.3% (active). Besides, the growth inhibition in assay [5] (setting [7]) was 95% (active); in assay [5] (setting [8]), 98% (active); in assay [5] (at 50.0 µM), 89.7% (active); in assay [6] (setting [7]) it was 94% (active); in assay [6] (setting [8]), 98% (active); in assay [6] (at 50.0 µM), -1.3%.

`CCc1c[c]([Hg][Cl])c(CC)c(CC)c1CC`: the growth inhibition was 5% in assay [1] (setting [7]); 99% (active) in assay [1] (setting [8]); 99.4% (active) in assay [1] (at 50.0 µM); 68% in assay [2] (setting [7]); 99% (active) in assay [2] (setting [8]); 99.7% (active) in assay [2] (at 50.0 µM). The growth inhibition is 40% in assay [3] (setting [7]); 100% (active) in assay [3] (setting [8]); 99.7% (active) in assay [3] (at 50.0 µM); 2% in assay [4] (setting [7]); 90% (active) in assay [4] (setting [8]); 23.7% in assay [4] (at 50.0 µM). Also, the growth inhibition is 7% in assay [5] (setting [7]); 99% (active) in assay [5] (setting [8]); 16.1% in assay [5] (at 50.0 µM); 35% in assay [6] (setting [7]); 99% (active) in assay [6] (setting [8]); 98.6% (active) in assay [6] (at 50.0 µM).

Take `COc1cc(C(=O)[O][Hg][CH2]C2CC(O)CC([CH2][Hg][O]C(=O)c3cc(OC)c(OC)c(OC)c3)O2)cc(OC)c1OC` (stereo not given): the growth inhibition is 97% (active) in assay [1] (setting [7]); 98% (active) in assay [1] (setting [8]); 99.3% (active) in assay [1] (at 50.0 µM); 98% (active) in assay [2] (setting [7]); 99% (active) in assay [2] (setting [8]); 99.6% (active) in assay [2] (at 50.0 µM). The growth inhibition in assay [3] (setting [7]) was 99% (active); in assay [3] (setting [8]) it was 99% (active); in assay [3] (at 50.0 µM), 99.6% (active); in assay [4] (setting [7]), 95% (active); in assay [4] (setting [8]), 96% (active); in assay [4] (at 50.0 µM) it was 98.5% (active). The growth inhibition in assay [5] (setting [7]) is 97% (active); in assay [5] (setting [8]), 99% (active); in assay [5] (at 50.0 µM) it was 99.1% (active); in assay [6] (setting [7]), 99% (active); in assay [6] (setting [8]), 99% (active); in assay [6] (at 50.0 µM), 98.7% (active).

`Nc1c([N+](=O)[O-])cc(Cl)cc1[N+](=O)[O-]`: the growth inhibition in assay [1] (setting [7]) is 1%; in assay [1] (setting [8]) it was 84% (active); in assay [1] (at 50.0 µM), 73.8% (active); in assay [2] (setting [7]), 0%; in assay [2] (setting [8]) it was 89% (active); in assay [2] (at 50.0 µM), 63.8%. The growth inhibition is 1% in assay [3] (setting [7]); 98% (active) in assay [3] (setting [8]); 94.2% (active) in assay [3] (at 50.0 µM); 1% in assay [4] (setting [7]); 28% in assay [4] (setting [8]); -14.6% in assay [4] (at 50.0 µM). Also, the growth inhibition in assay [5] (setting [7]) was -3%; in assay [5] (setting [8]) it was 86% (active); in assay [5] (at 50.0 µM), 64.7%; in assay [6] (setting [7]), 2%; in assay [6] (setting [8]), 97% (active); in assay [6] (at 50.0 µM) it was 78.3% (active).

As for `O=C1OCC2CC3C4C=CC(C4)C3C12` (stereo not given), the growth inhibition in assay [1] (setting [7]) was 40%; in assay [1] (setting [8]), 99% (active); in assay [1] (at 50.0 µM) it was 99.2% (active); in assay [2] (setting [7]), 47%; in assay [2] (setting [8]), 100% (active); in assay [2] (at 50.0 µM) it was 99.5% (active). The growth inhibition was 69% in assay [3] (setting [7]); 99% (active) in assay [3] (setting [8]); 99.4% (active) in assay [3] (at 50.0 µM); 4% in assay [4] (setting [7]); 99% (active) in assay [4] (setting [8]); 99% (active) in assay [4] (at 50.0 µM). Moreover, the growth inhibition in assay [5] (setting [7]) is 20%; in assay [5] (setting [8]), 99% (active); in assay [5] (at 50.0 µM) it was 99.4% (active); in assay [6] (setting [7]), 77% (active); in assay [6] (setting [8]) it was 99% (active); in assay [6] (at 50.0 µM), 99.2% (active).

The values above are taken from PubChem BioAssay (NCI).
